HCV inh: inhibitors of hepatitis C virus infection. AID 651820. Huh7.5.1 HCVcc-Cre infection, luciferase reporter, 44 h. 340,000 tested, 3.4% active. Potency, µM (titrated, usually from 41.8 µM), most hits filed as inhibitors; active means well fitted inhibition curve with a large enough effect; inconclusive means small, poorly fitted or top-dose-only effect, or another doubt; inactive means no such curve, though single readings can be large or run the other way
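Luciferase read-out (15 sec integration) after a 15 min room-temperature substrate step quantifies HCVcc-Cre infection. Cells, 1,000 per well, had compound added 4 h post-plating, then virus at ~0.5 moi, and were cultured 44 h.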
VACV mCherry inh: inhibitors of vaccinia virus infection (mCherry reporter signal); Vaccinia virus mCherry reporter infection, fluorescence; Potency, µM (series often up to 36.5 µM), usual class: inhibitors; 310,000 tested, 0.63% active; AID 720579; calls by dose curve; tested in A549 cells; further: nearly all actives have a fitted effect of over 35% in size
Marburg entry inh: Marburg virus entry inhibition; Marburg virus pseudotyped entry inhibition, cell reporter; Potency, µM (titrated, usually from 37.8 µM), most hits filed as inhibitors; 300,000 tested, 1.8% active; calls by dose curve; tested in HEK293 cells
LASV entry inh: inhibitors of Lassa virus binding or cell entry | Lassa virus pseudotype entry inhibition, cell reporter | Potency, µM (doses to about 37.9 µM), actives largely listed as inhibitors | 300,000 tested, 1.2% active; calls by dose curve; tested in HEK293 cells; further: nearly all actives have a fitted effect of over 50% in size
HCMV antiviral: human cytomegalovirus inhibition; HFF cells, HCMV-luciferase reporter, 72 h; hits give low values; activity change, negative = inhibition, % at 57.5 µM; 410,000 tested, 4.5% active; in the data active means activity change below about -60%; inconclusive means no clear call, values can overlap the other calls; inactive means above about -39%
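Compounds were evaluated in HFFs infected with an HCMV luciferase reporter virus (MOI 1 PFU/cell). Luciferase in lysates collected 72 h post infection served as the replication measure.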
Vaccinia Venus: vaccinia inhibition (Venus reporter); Vaccinia virus Venus reporter expression, fluorescence; Potency, µM (highest dose often 36.5 µM), hits mostly inhibitors; 330,000 tested, 0.46% active; calls by dose curve; tested in A549 cells; further: nearly all actives have a fitted effect of over 30% in size
Each line names hits and unclear results; the compound was inactive in the other large screens; ! = not active in a repeat. Most compounds without a hit are left out; they make up all but 7.8% or so of the library.

CCOC(=O)[C@@]1([C@@H](NC(=O)OC)c2ccco2)CCCC1=O	none (no result: HCV inh, VACV mCherry inh, LASV entry inh, HCMV antiviral, Vaccinia Venus)
Cc1cc(NC(=O)c2ccco2)cc(-c2nc3cc(Cl)ccc3o2)c1O	VACV mCherry inh inconclusive, HCMV antiviral -61.1, Vaccinia Venus inconclusive (no result: HCV inh)
CN(C)S(=O)(=O)c1cccc(NC(=O)c2cccc(S(=O)(=O)N3CCCCCC3)c2)c1	HCV inh 7.94µM, Marburg entry inh inconclusive, LASV entry inh inconclusive, HCMV antiviral -61.4, Vaccinia Venus inconclusive
O=C(c1ccco1)N(CCC(c1ccccc1)c1ccco1)Cc1ccc(F)cc1 (stereo not given)	HCV inh inconclusive, Marburg entry inh inconclusive, LASV entry inh 23µM (no result: VACV mCherry inh, Vaccinia Venus)
CC1=C(C(=O)OCc2ccccc2)C(c2ccccc2Br)NC(=O)N1 (stereo not given)	HCV inh 10µM, Marburg entry inh inconclusive, LASV entry inh inconclusive
O=C1c2ccccc2C(=O)c2cc(N3CCCCC3)ccc21	HCV inh inconclusive, Marburg entry inh 4µM, LASV entry inh 3.2µM
Cc1cc(N2CCCCC2)nc2ccc(NC(=O)CCC(=O)N3CCN(c4cccc(Cl)c4)CC3)cc12	VACV mCherry inh inconclusive, Marburg entry inh inconclusive, Vaccinia Venus inconclusive (no result: HCV inh)
Cc1cccc(NC(=O)COC(=O)CCCC2=NS(=O)(=O)c3ccccc3N2)c1	LASV entry inh inconclusive, HCMV antiviral -104!
CCc1ccccc1NC(=O)N1CC(C)Sc2ccccc21 (stereo not given)	none (no result: HCV inh, Marburg entry inh)
Cc1ccc(S(=O)(=O)Nc2cc(C(=O)NCCN(C)C)ccc2N2CCCC2)cc1	none (no result: VACV mCherry inh, Marburg entry inh, LASV entry inh, Vaccinia Venus)
O=C(CCCn1c(=S)[nH]c2cc3c(cc2c1=O)OCO3)NCCc1ccc(Cl)cc1	HCMV antiviral -74, Vaccinia Venus inconclusive (no result: HCV inh, Marburg entry inh, LASV entry inh)
CC(=O)c1cccc(NC(=S)N2CCN(CCN3C(=O)c4cccc5cccc(c45)C3=O)CC2)c1	HCV inh inconclusive, Marburg entry inh inconclusive, HCMV antiviral -79
Cc1ccc(S(=O)(=O)N2CCCc3cc(NC(=O)c4ccc(C(F)(F)F)cc4)ccc32)cc1	LASV entry inh inconclusive (no result: HCV inh, Marburg entry inh)
Cc1cn2cc(CNC(=O)CN3Cc4ccccc4OC(c4ccccc4F)C3)nc2s1 (stereo not given)	none (no result: HCV inh, Marburg entry inh, LASV entry inh, HCMV antiviral)
COc1ccc(-n2c(SCC(=O)Nc3cc(C)cc(C)c3)nc3c(oc4ccccc43)c2=O)cc1	none (no result: HCV inh, LASV entry inh)
CCC(=O)C1=C(c2ccc(F)cc2)N(C(=O)CC)n2c(nnc2C2CCCCC2)S1	VACV mCherry inh inconclusive, Vaccinia Venus inconclusive (no result: HCV inh, Marburg entry inh)
CC(=O)c1cccc(NS(=O)(=O)c2ccc(N/C=C\C(=O)c3ccc(F)cc3)cc2)c1	HCV inh 11µM, Marburg entry inh inconclusive, LASV entry inh inconclusive, HCMV antiviral inconclusive, Vaccinia Venus inconclusive (no result: VACV mCherry inh)
O=C(NC12CC3CC(CC(C3)C1)C2)c1ccc(Br)o1	LASV entry inh inconclusive
CN(C)Cc1c(O)ccc2[nH]cnc12	HCV inh inconclusive, HCMV antiviral -95 (no result: VACV mCherry inh)
CC1CCN(CCCOc2ccc(Cl)cc2Br)CC1	Marburg entry inh inconclusive
CN(C)CCCN1C(=O)C(O)=C(C(=O)c2cc3ccccc3o2)[C@@H]1c1ccccc1	none (no result: HCV inh, VACV mCherry inh, LASV entry inh, HCMV antiviral, Vaccinia Venus)
O=C(Nc1cccnc1Cl)c1cnn2c1NC(=C1CC1)C=C2C(F)F	none (no result: HCV inh, Marburg entry inh, LASV entry inh, HCMV antiviral)
CCN(CC)S(=O)(=O)c1ccc2c(c1)N(CC(=O)Nc1ccc(F)cc1)C(=O)CO2	Marburg entry inh inconclusive (no result: HCV inh)
COC1=CC(=O)c2c(ccc3ncnc(N)c23)C1=O	HCV inh inconclusive, VACV mCherry inh inconclusive, Marburg entry inh inconclusive, LASV entry inh inconclusive, HCMV antiviral -99, Vaccinia Venus inconclusive
Cc1nn2c(N3CCCC3)cc(C(C)C)nc2c1-c1ccccc1	HCV inh 14.1µM (no result: VACV mCherry inh, Vaccinia Venus)
COc1cc(C(C(=O)NC(C)(C)C)N(Cc2ccccc2)C(=O)c2cnccn2)cc(OC)c1OC (stereo not given)	none
COc1ccc2c(c1)C(CC(C)=O)N(c1ccc(-c3cnc(OC)nc3)cc1)C(c1ccsc1)=C2 (stereo not given)	none (no result: HCV inh, Marburg entry inh, LASV entry inh)
CC(C)CC(=O)/C=C/n1c(=S)oc2ccccc21	HCV inh 14µM
Cc1cc(C)cc(OC(C)C(=O)Nc2nonc2-c2ccc(Br)cc2)c1 (stereo not given)	HCMV antiviral -62 (no result: HCV inh)
OCCN1CCN(Cc2ccc3c(c2)CN(Cc2cnc(-c4ccccc4)s2)CCO3)CC1	none (no result: HCV inh, Marburg entry inh, LASV entry inh, HCMV antiviral)
CN(C)Cc1cc(C(C)(C)c2cc(CN(C)C)c(O)c(CN(C)C)c2)cc(CN(C)C)c1O	Marburg entry inh 12µM, LASV entry inh inconclusive (no result: VACV mCherry inh, Vaccinia Venus)
COCCNC(=O)/C(C#N)=C/c1cccc(/C=C(\C#N)C(=O)NCCOC)c1	HCV inh 10µM, Marburg entry inh inconclusive, LASV entry inh inconclusive, HCMV antiviral -68.3
COCCC(=O)Nc1ccc2c(c1)CN(C(=O)c1ccc(CSC)o1)CC2	HCV inh 10µM
Cc1nc2nc(SCC(=O)NCc3ccccc3)nn2c(C)c1Cc1ccccc1Cl	none (no result: HCV inh)
COc1ccc([C@H]2C[C@H](O)[C@@H](n3cc(-c4ccc(F)cc4)nn3)CN2Cc2cccs2)cc1	VACV mCherry inh 10µM, LASV entry inh inconclusive, HCMV antiviral -67, Vaccinia Venus 10µM (no result: HCV inh, Marburg entry inh)
Cc1cccc(-c2nc3ccccc3c(=O)n2NC(=O)c2cccnc2Cl)c1	HCMV antiviral -69 (no result: VACV mCherry inh, Vaccinia Venus)
COCCCN1C(=O)C(=O)/C(=C(/O)c2ccc(OC)cc2)C1c1cccc(OC)c1 (stereo not given)	HCMV antiviral -102 (no result: VACV mCherry inh)
